Screening results (PubChem)
p47phox inh: blocks human p47phox regulatory protein of NADPH oxidases; P14598; p47phox/p22phox peptide binding, fluorescence polarization, 2 h; inhibition, % at 24.7 µM; 220,000 compounds, 0.53% hits; AID 1274;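 active = inhibition above about 30%, limit read from the data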
Target sequence (P14598 whole entry, looked up): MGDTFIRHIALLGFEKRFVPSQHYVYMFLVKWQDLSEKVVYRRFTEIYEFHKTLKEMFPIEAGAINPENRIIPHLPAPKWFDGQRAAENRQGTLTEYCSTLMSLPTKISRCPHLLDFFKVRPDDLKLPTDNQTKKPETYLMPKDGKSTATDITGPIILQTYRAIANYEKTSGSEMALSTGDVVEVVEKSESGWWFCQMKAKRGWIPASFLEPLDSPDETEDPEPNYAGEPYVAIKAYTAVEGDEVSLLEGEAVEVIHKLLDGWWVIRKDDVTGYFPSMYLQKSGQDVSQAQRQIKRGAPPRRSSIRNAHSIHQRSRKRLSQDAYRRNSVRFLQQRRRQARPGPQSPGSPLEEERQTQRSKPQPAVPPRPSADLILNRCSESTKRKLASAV
Mcl1 Noxa PPI: Mcl-1/Noxa interaction inhibition; Q07820; TR-FRET Mcl-1/Noxa peptide binding, 2 h; inhibition, % at 21.7 µM; 220,000 compounds, 1.5% hits;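 active = compounds that cut the protein-peptide binding signal by more than 50% relative to plate controls in a single-dose test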;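 note: His-tagged Mcl-1 with rhodamine Noxa BH3 peptide and terbium anti-His antibody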
Bim-Mcl-1: human Bim-Mcl-1 interaction inhibition | inhibition, % at 10 µM | Bead-based flow cytometry, Bim peptide-Mcl-1 binding | Q07820 | 190,000 compounds, 0.1% hits; in the data active = inhibition above about 40%
14-3-3 Bad PPI: disrupts binding of bovine 14-3-3 zeta to phospho-Bad peptide | inhibition, % at 21.7 µM | 220,000 compounds, 0.71% hits | TR-FRET 14-3-3zeta/Dy647-pBad peptide displacement, 1 h | AID 781;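 active = inhibition above about 70%, limit read from the data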
Target sequence (P63103 whole entry, looked up): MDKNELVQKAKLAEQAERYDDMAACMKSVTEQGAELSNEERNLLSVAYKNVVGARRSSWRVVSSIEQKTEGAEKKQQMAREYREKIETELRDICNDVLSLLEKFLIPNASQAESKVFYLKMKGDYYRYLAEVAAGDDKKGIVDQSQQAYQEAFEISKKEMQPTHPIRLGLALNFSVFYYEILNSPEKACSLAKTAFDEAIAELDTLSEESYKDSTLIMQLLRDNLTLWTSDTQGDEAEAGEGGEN
Mcl1 Bid PPI: disrupts binding of human Mcl-1 to Bid peptide. TR-FRET Mcl-1/Bid-Dy647 peptide binding, 1536-well. 220,000 compounds, 0.97% hits. inhibition, % at 21.7 µM;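 active = compounds that cut the binding signal by more than half at the single screening dose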;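 note: His-tagged Mcl-1 with europium anti-His antibody binding Bid BH3 peptide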
A number is an active result; . = inactive; / = no result given; [ ] = remark or other dose. This is a sample that favours compounds with a hit; in the whole collection about 3.1% have one here.

SMILES | p47phox inh | Mcl1 Noxa PPI | Bim-Mcl-1 | 14-3-3 Bad PPI | Mcl1 Bid PPI
COc1ccc(/C=N/Nc2snc(SC)c2C#N)cc1OC | . | 67 | . | . | .
N#C/C(=C\c1cn(-c2ccccc2)nc1-c1cc2ccccc2o1)c1nc2ccccc2[nH]1 | . | 59.4 | . | . | .
CCCCN=C1NN=C(c2cc3ccccc3o2)CS1 | . | 70.2 | . | . | .
CCc1nnc(NC(=O)CSc2ccc(-c3ccco3)nn2)s1 | . | 59 | . | . | .
Cn1cc(/C=C2\SC(=O)NC2=S)c2ccccc21 | . | . | . | . | .
Cc1nnc(NC(=O)CSc2ccc(-c3ccco3)nn2)s1 | . | 56 | . | . | .
O=C(CN1CCN(S(=O)(=O)c2ccc(Cl)s2)CC1)N1CCOCC1 | . | . | / | . | .
Cc1ccc(-c2cc(-c3ccc4c(c3)OCO4)c(C#N)c(N)n2)o1 | . | 59 | . | . | 80
CCOc1ccccc1NC(=O)c1ccc([N+](=O)[O-])cc1 | . | . | . | . | .
O=C1C(Nc2ccccc2)=C/C(=N/S(=O)(=O)c2cccs2)c2ccccc21 | . | . | . | . | .
CCOc1ccc(-n2nc3c(=S)[nH]nc(C)c3c2C)cc1 | . | . | . | . | .
O=C(N/N=C/c1cccc(OC(=O)c2ccc3c(c2)OCO3)c1)c1cncc(Br)c1 | . | . | . | . | .
C#CCOCCOCCOCCNc1nc(N2CCN(C(=O)[C@H](CCCCN)n3cc(C(N)[C@H](C)CC)nn3)CC2)nc(N2CCN(C(=O)[C@H](CCC(=O)O)n3cc(C(N)[C@H](C)CC)nn3)CC2)n1 (stereo partly drawn) | . | . | . | . | 75
CCN(CC)c1ccc(NC(=O)COC(=O)c2ccc3ccccc3n2)cc1 | . | 57.0 | . | . | .
CCOC(=O)Cc1ccc(NCc2ccc(Cl)cc2)cc1 | . | . | . | . | .
O=C(ONc1ccc(N=NC(=O)c2ccccc2O)cc1)c1ccccc1 | 31.2 | 84.0 | . | . | 88.4
O=C(O)CCNC1CCCCC1 | . | . | / | . | .
COc1ccc(/C=C/C(=O)c2ccccc2)cc1Cn1nnc2ccccc21 | . | . | . | . | .
COc1cc(C(=O)OCC(=O)NCc2ccco2)cc(OC)c1OC | . | . | . | . | .
COc1ccc(Nc2nnc(SCC(=O)c3cc(C)n(CC4CCCO4)c3C)s2)cc1 (stereo not drawn) | . | . | . | . | .
Cc1cc(NCc2ccccn2)nc2ccccc12 | . | . | . | . | .
COCCNC(=O)CN1CCN(C(c2ccccc2)c2ccccc2)CC1 | . | . | . | 87.9 | .
COC(=O)c1ccc(C23CC4(C2)[C@H](CN(C)[C@@H]4c2ccccc2)C3c2ccc(Cl)nc2)cc1 (stereo partly drawn) | . | . | / | . | .
CCOc1ccc(S(=O)(=O)N/N=C2/CC(c3ccccc3)Oc3ccccc32)cc1 (stereo not drawn) | . | . | . | . | .
O=C(COC(=O)c1cncc(Br)c1)NCc1ccco1 | . | 56.4 | . | . | .
SMILES | p47phox inh | Mcl1 Noxa PPI | Bim-Mcl-1 | 14-3-3 Bad PPI | Mcl1 Bid PPI
CCC1(C)Cc2c(sc3nnn(CC(=O)Nc4ccccc4C)c(=O)c23)CO1 (stereo not drawn) | . | 53.5 | . | . | .
COc1ccc(N2CC(NC(=O)NCCC(C)C)CC2=O)cc1 (stereo not drawn) | . | . | . | . | .
COCCCN=C1NN=C(c2cc(C)n(-c3ccccc3)c2C)CS1 | . | . | . | . | .
CCSc1nnc(CSc2ncccn2)n1C | . | . | . | . | .
CCCCSc1cnn(-c2ccccc2)c(=O)c1SCCCC | 65.2 | . | . | . | .
CCn1c(SCc2nc3cc(OC)c(OC)cc3c(=O)[nH]2)nc2ccccc21 | . | . | . | . | .
Cc1ccc(-c2cc(-c3ccc(F)cc3)c(C#N)c(N)n2)o1 | . | . | . | . | .
CCN(CC)c1ccc(-c2n[nH]c(=S)n2-c2ccccc2)cc1 | . | . | . | . | .
COc1cc(OC)c2c(C)cc(=O)oc2c1C(CCN1CCOCC1)c1ccc(N(C)C)cc1 (stereo not drawn) | . | . | / | . | .
Fc1ccc(N/N=C/c2ccncc2)c(F)c1 | . | . | . | . | .
O=C(N/N=C/c1ccc2c(c1)OCO2)c1sc2cc(Cl)ccc2c1Cl | 31.5 | . | . | . | 50.5
CNS(=O)(=O)c1cccc(C(=O)OCC(=O)N2CCc3ccccc3C2)c1 | 30.1 | . | . | . | .
Fc1ccc(CSc2nncn2NCc2ccc3c(c2)OCO3)cc1 | 102.9 | . | . | . | .
COc1ccc(/C=C(\NC(=O)c2ccccc2)C(=O)OCC2CCCN3CCCCC23)cc1OC (stereo not drawn) | . | . | . | . | .
COc1ccc(NC(=O)NCCCN2CCN(c3ccccc3F)CC2)cc1 | . | 56.0 | / | . | .
O=C(CCl)c1ccc2[nH]c(=O)oc2c1 | . | . | / | . | .
CN(C)c1nc(Nc2ccccc2)nc(N(C)C)n1 | . | . | . | 80.1 | .
CCCC(=O)OCC(=O)Nc1ccc2[nH]c(=O)[nH]c2c1 | . | . | . | . | .
Cc1cccc(-c2nc(Nc3ccc(N4CCOCC4)cc3)c3ccccc3n2)c1 | . | 81.5 | . | . | .
O=C1NC(=Nc2ccc(O)cc2)S/C1=C\C=C\c1ccco1 | . | 59.9 | / | . | .
O=C(CSc1nc2c(cnn2-c2ccc(F)cc2)c(=O)[nH]1)N1CCCc2ccccc21 | . | . | . | . | 94
O=C1Nc2ccc(F)cc2C12Nc1ccccc1-c1nnc(SCc3ccccc3Cl)nc1O2 (stereo not drawn) | 39 | . | . | . | .
O=c1c2ccccc2nc2n1CCCCC2 | . | . | . | . | .
Clc1cc(Br)ccc1OCCn1ccnc1 | . | . | . | 78 | .
Cc1cc(C)nc(/N=C(\NC(=O)C(C)(C)C)Nc2ccc(F)cc2)n1 | . | . | / | . | .
SMILES | p47phox inh | Mcl1 Noxa PPI | Bim-Mcl-1 | 14-3-3 Bad PPI | Mcl1 Bid PPI
CCCCCc1nnc(NC(=O)Cc2cccs2)s1 | . | 67.1 | . | . | .
CCOc1ccc2cc(/C=C/C(=O)c3ccco3)c(Cl)nc2c1 | . | . | . | . | 59
CCOCCCNc1nc(C)nc2c1nnn2Cc1c(F)cccc1Cl | . | . | . | . | .
COc1ccccc1/C=C/CN1CC(C)OC(C)C1 (stereo not drawn) | . | . | . | 79.3 | .
O=C(Nc1ccc(Cl)cc1)N(C1=NCCC1)c1ccc(OC(F)F)cc1 | . | . | . | . | .
CC(C)CC(=O)Nc1nc2ccc(S(C)(=O)=O)cc2s1 | . | . | . | . | .
O=C(O)c1cc(CN2CCOCC2)oc1-c1ccccc1 | . | . | . | 75.9 | .
